Giardia FBPA inh: inhibitors of Giardia lamblia fructose-1,6-bisphosphate aldolase; purified Giardia FBPA; Potency, µM (doses to about 59.6 µM), most hits filed as inhibitors; A8B2U2; hit rate 0.71% among 290,000; AID 2451; also: nearly all actives have a fitted effect of over 55% in size
Target sequence (A8B2U2 whole entry, looked up): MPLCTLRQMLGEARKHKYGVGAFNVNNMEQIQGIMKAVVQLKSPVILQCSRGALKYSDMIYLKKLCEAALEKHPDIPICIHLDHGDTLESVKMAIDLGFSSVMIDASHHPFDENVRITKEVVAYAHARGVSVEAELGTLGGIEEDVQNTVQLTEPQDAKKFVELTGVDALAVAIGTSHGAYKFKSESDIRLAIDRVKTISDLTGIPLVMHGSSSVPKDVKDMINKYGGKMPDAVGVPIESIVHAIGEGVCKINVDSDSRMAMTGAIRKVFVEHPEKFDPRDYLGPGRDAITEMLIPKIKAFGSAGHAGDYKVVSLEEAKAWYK
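40 nM FBPA preincubated 10 min at RT with compound (up to 57.5 uM final), then substrate plus GAPDH/TPI/NAD/arsenate coupling and diaphorase/resazurin added. Fluorescence read after 20 min at RT, 525/598 nm.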
NS1 inh: inhibitors of influenza NS1 protein function. Potency, µM (top dose mostly 46.1 µM). hit rate 0.4% among 270,000. AID 2326; calls by dose curve; also: actives are rising curves; nearly all actives have a fitted effect of over 50% in size
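OD600 was taken as the measure of yeast growth restored by compound in an NS1-expressing S. cerevisiae strain. Cells had been washed out of glucose medium and diluted 1:100 into galactose -URA medium, pH 6.0.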
Pf growth 48h: P. falciparum growth inhibition at 48 hours (one generation) | P. falciparum luciferase growth in erythrocytes, 48 h | Potency, µM (series often up to 28.7 µM), actives largely listed as inhibitors | hit rate 5.9% among 310,000
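First compound was added to culture medium, then infected red cells at 0.1% parasitemia and 2% hematocrit (final). After incubation at 37 C under 5% CO2, luciferase detection reagent was dispensed and light output recorded.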
Cycloheximide cs: counter-screen hit for Shiga toxin inhibitors, cycloheximide; hit rate 12% among 300,000; cell reporter, cycloheximide protein synthesis inhibition counterscreen; max response, %; in the data active = max response mostly above about 13%, no sharp cut-off; inactive = mostly below about 14%; also: read at 38.3 µM for the half of the compounds with a filed dose
Shiga inhibitor: blocks Shiga toxin action in Vero cells; AID 2315; Vero cells, Shiga toxin protein synthesis inhibition reporter; hit rate 9.2% among 290,000; inhibition, % at 38.7 µM; in the data active = inhibition mostly above about 28%, no sharp cut-off; inactive = mostly below about 43%
Pf growth 96h: P. falciparum growth inhibition at 96 hour, primary screen for plastid delayed-death inhibitors; P. falciparum luciferase reporter growth, 96 h; Potency, µM (series often up to 28.7 µM), actives largely listed as inhibitors; hit rate 6.9% among 320,000
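Readout is luminescence from an integrated firefly luciferase in P. falciparum. Red cells, 2% hematocrit and 0.05% parasitemia final, were cultured with compound through two parasite generations (96 hours) at 37 C, 5% CO2.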
Hits are given with their value; – = inactive; ? = inconclusive; · = no result shown. The list is not random: actives were taken first. Their share in the collection is about 21%. Unless noted, calls follow the shape of the dose curve; as a rule, active = well fitted curve in the direction sought with a large enough effect; inconclusive = small, poorly fitted or top-dose-only effect, or another doubt; inactive = no such curve, though single readings can be large; an effect the other way counts as inactive or inconclusive.

SMILES	Giardia FBPA inh	NS1 inh	Pf growth 48h	Cycloheximide cs	Shiga inhibitor	Pf growth 96h
Cc1cc(NC(=O)c2noc3c2CCCCC3)nn1Cc1ccc(Cl)cc1	–	–	–	–	–	–
Cc1ccc(COc2ccc3c(c2)OCO3)cc1	–	–	–	30.7	96.6	–
CNc1nc2c3ccccc3n(C(C)=O)c2s1	–	–	·	–	–	?
CCn1cnc2c1c(=O)n(CC(=O)NCC(C)C)c(=O)n2Cc1ccccc1	–	–	–	–	–	?
O=C(OCC(=O)c1c[nH]c2ccccc12)c1cc2ccccc2cc1O	?	?	–	–	–	–
Brc1ccc(-c2noc(C3CCCCC3)n2)cc1	–	–	–	14	34	–
CC(=O)N(C)c1ccc(N=NC2C(=O)N(C(N)=S)N=C2C)cc1 (centres undefined)	?	–	–	–	–	–
Cc1ccc(S(=O)(=O)Nc2nc3c(s2)C(=O)CC(C)(C)C3)cc1	–	–	–	–	–	?
CSc1nnc(-c2ccccc2)c(-c2ccccc2)n1	–	–	12µM	–	–	?
CN(Cc1ccc(Cl)s1)C(=O)CNC(=O)CNC(=O)c1ccc(Cl)cc1Cl	·	·	?	·	·	–
Cc1ccc(/C(COc2ccccc2O)=N\O)cc1	–	–	–	–	–	–
Cc1cc(C(=O)NCCC2=CCCCC2)ccc1[N+](=O)[O-]	–	–	–	49	96	–
COc1cc(C)ccc1OCc1cc(C(=O)N2CCCCCCC2)no1	·	–	?	51	92	?
CCN(CC)C(=O)Oc1ccc2c(c1)O/C(=C\c1ccco1)C2=O	–	–	–	27	49	–
CC(=O)c1cccc(NC(=O)c2ccc(CN3CCc4ccccc4C3)cc2)c1	–	–	14.7µM	12.5	–	?
O=C(NCc1cccc(Cl)c1)N1CCN(S(=O)(=O)c2ccccc2F)CC1	–	–	–	–	–	–
Cc1ccc(NC(=O)c2oc3ccccc3c2NC(=O)c2ccc3c(c2)OCO3)cc1	–	–	?	12	33	–
Cc1onc(-c2ccccc2)c1C(=O)NC(C)CCc1ccccc1 (centres undefined)	–	–	–	–	–	–
Cc1cccc(OCC(=O)Nc2cccc(C(=O)Nc3ccccc3C(=O)O)c2)c1	–	–	–	–	–	?
C=CCc1c(C)nc2cc(-c3ccc(C)cc3)[nH]n2c1=O	–	–	–	54	72	–
Cc1ccc(Nc2ncnc3sccc23)c(C)c1	–	–	–	15	62	–
CCOc1nc2cnccc2n(CC(=O)Nc2c(C)cccc2CC)c1=O	·	–	–	–	–	?
CCOc1ccc(CN2CCNC(=O)C2CC(=O)NCCc2ccccn2)cc1 (centres undefined)	–	–	–	–	–	–
C[C@]12O[C@H](C[C@]1(O)CO)n1c3ccccc3c3c4c(c5c6ccccc6n2c5c31)CNC4=O	·	·	0.17µM	·	·	0.15µM
O=C(Nc1ccc(Cl)c(Cl)c1)Nc1ccccn1	–	–	–	46	66	–
SMILES	Giardia FBPA inh	NS1 inh	Pf growth 48h	Cycloheximide cs	Shiga inhibitor	Pf growth 96h
O=C(CSC(=S)N1CCCC1)NCC(=O)Nc1ccccc1Br	·	·	?	·	·	–
Cc1csc(=S)n1-c1ccccc1	·	–	–	–	–	?
CC(C)CC(=O)Nc1c(C(=O)N2CCN(Cc3ccccc3)CC2)oc2ccccc12	–	–	?	–	–	?
Cc1ccc(O)c(NC2=C(Cl)C(=O)N(Cc3ccccc3)C2=O)c1	–	–	12µM	–	–	?
CCC(C)NC(=O)NC(=O)CSc1nnc(-c2ccccc2F)n1C1CC1 (centres undefined)	–	–	–	–	–	–
COc1ccc(C(=O)NNC(=O)C23CC4CC(CC(C4)C2)C3)c(OC)c1	–	–	–	21.1	–	–
CC1CCN(C(=O)CNC(=O)CNS(=O)(=O)c2ccccc2)CC1	–	–	–	–	–	?
COCC(C)NCc1ccccc1C (centres undefined)	?	–	–	–	–	12µM
CCCCC[C@H](O)/C=C/[C@@H]1[C@@H](C/C=C\CCCC(=O)O)[C@H](O)C[C@H]1O	–	·	·	·	·	·
O=C(N/N=C/c1ccc(N2CCOCC2)cc1)c1ccc(O)cc1	–	–	–	36.6	72.9	–
CCOc1ccc(/C(C)=N/N2C(=O)C(CC(=O)Nc3ccc(OC)cc3[N+](=O)[O-])SC2=Nc2cccc(C)c2C)cc1 (centres undefined)	–	–	2.1µM	–	–	2.3µM
CC(C)(C)c1ccc(C(=O)N/C(=C\c2ccco2)C(=O)Nc2ccccc2C(=O)O)cc1	–	?	–	30.7	60.4	–
Cc1oc2ccc(OCC(N)=O)cc2c1C(=O)OC(C)C	–	–	–	–	–	?
CCOC(=O)c1cccc(N/C=C/C(=O)c2ccc(OC)c(OC)c2)c1	–	–	–	27	98	–
CC(C)(C)c1ccc(C(=O)c2c[nH]c(C(=O)NCc3cccnc3)c2)cc1	–	–	8.3µM	20	–	5.2µM
CC(C)(C)Cc1nnc(NC(=O)CSc2ccccc2)s1	–	–	–	12.5	–	?
O=C(CSc1nnc(NC(=O)C2CC2)s1)Nc1cccc(F)c1	·	–	–	21	–	2.9µM
Cc1nc(-c2ccc3c(c2)CCC(=O)N3)cs1	–	–	–	28.6	65.2	–
N#CC1=C2C=CC=CN2CC1=O	–	–	–	30	111	–
CC(=O)OCC(NC(=O)C(CCCCNC(=O)OCc1ccccc1)NC(=O)OC(C)(C)C)C1OC(n2cc(F)c(=O)[nH]c2=O)C(OC(C)=O)C1OC(C)=O (centres undefined)	–	·	·	–	–	·
Cc1noc(C)c1CSCC(=O)Nc1ccc(S(=O)(=O)C(F)F)cc1	·	·	–	·	·	4.7µM
CC(C)(C)c1ccc(Cn2c(=N)n(CC(O)c3ccco3)c3ccccc32)cc1 (centres undefined)	–	–	2.3µM	–	–	12µM
O=C(Nc1ccnn1C1CCN(Cc2ccc(CO)o2)CC1)c1ccc2c(c1)OCO2	–	–	–	–	–	–
CC(=O)c1c(C)[nH]c(C(=O)CSc2nnc(C3CCCCC3)n2N)c1C	–	–	2.1µM	–	–	·
CCOc1ccccc1C(=O)Nc1nnc(SCC(=O)Nc2cc(C)on2)s1	–	–	–	–	–	–
CCOC(=O)N1CCN(C(=O)c2cccc(N3C(=O)NC4CC3(C)Oc3ccc(Cl)cc34)c2)CC1 (centres undefined)	·	–	?	–	–	?
O=C(NC1=NCCS1)c1nc(-c2ccccc2)n(-c2ccccc2)n1	–	–	–	–	–	–
Cc1cc(C)cc(NC(=O)CSc2nnc(CNC(=O)c3ccco3)o2)c1	·	–	–	–	–	?
